# Source: PubChem
# Compounds with a hit are over-represented: about 19% of the library has one in this group of screens.
# IL-1B inflam inh = inhibitors of inflammasome signaling (IL-1 beta secretion). activity change, % at 57.5 µM. 4.7% of 360,000 active. THP-1 LPS/ATP IL-1B secretion, AlphaLISA, 16 h; stronger effect = lower value. AID 743279; in the data active = activity change below about -50%; inconclusive = mostly about -30% to -49%; note: % is set by controls: 0 for no effect and ±100 for the full control effect
#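 Secreted IL-1B measured by AlphaLISA bead assay after 16 h compound exposure of THP-1 cells; compounds (final up to 57.5 uM) added 1 h before LPS (250 ng/mL) and ATP (1.25 mM) stimulation; lower signal means less secretion.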
# TDP1 inh = TDP1 (human) enzyme inhibition. Q9NUW8. Potency, µM (doses to about 130 µM), inactives show at the highest dose activity change, negative = inhibition, most hits filed as inhibitors. recombinant TDP1, AlphaScreen DNA substrate cleavage. 0.28% of 350,000 active; note: potency is the fitted concentration of half-maximal effect; % is set by controls: 0 for no effect and ±100 for the full control effect; nearly all actives have a fitted effect of over 40% in size
# Target sequence (Q9NUW8 whole entry, looked up): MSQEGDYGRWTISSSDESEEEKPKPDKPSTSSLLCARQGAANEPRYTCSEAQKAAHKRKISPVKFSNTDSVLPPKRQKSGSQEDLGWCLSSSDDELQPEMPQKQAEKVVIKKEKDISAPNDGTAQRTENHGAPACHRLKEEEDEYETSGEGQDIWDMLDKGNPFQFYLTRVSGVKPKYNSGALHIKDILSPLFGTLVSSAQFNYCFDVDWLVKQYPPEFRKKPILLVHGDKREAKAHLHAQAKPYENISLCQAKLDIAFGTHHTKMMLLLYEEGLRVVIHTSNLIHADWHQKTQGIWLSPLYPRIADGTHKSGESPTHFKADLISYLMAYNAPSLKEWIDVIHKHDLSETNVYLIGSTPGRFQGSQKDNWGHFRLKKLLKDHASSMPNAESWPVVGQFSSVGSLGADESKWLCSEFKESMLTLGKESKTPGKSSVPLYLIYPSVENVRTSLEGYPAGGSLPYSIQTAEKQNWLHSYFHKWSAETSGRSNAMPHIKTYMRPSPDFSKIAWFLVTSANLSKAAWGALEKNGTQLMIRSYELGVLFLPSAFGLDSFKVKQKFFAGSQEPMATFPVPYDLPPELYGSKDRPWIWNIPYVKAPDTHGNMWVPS
#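 Compounds were preincubated with Tdp1 (1 nM final) for 15 min at room temperature before substrate (15 nM final) started a 5 min reaction; beads (10 ug/ml final) were then added for 10 min before AlphaScreen detection.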
# TGFb inhibitor = TGF-b pathway inhibition. HepG2 CAGA-GFP TGF-b/SMAD3 reporter, GFP fluorescence, 18 h; TGF-beta stimulated, 500 pg/mL final. Potency, µM (series often up to 46.1 µM), inactives show at the highest dose activity, negative = inhibition, most hits filed as inhibitors. 1.2% of 410,000 active; note: potency is the fitted concentration of half-maximal effect; % is set by controls: 0 for no effect and ±100 for the full control effect; nearly all actives have a fitted effect of over 65% in size
#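 HEPG2 CAGA-GFP cells (1000/well, DMEM with 1% FBS) were pre-incubated 2 h at 37 degrees C, given compound by pin tool, then stimulated with TGF-beta at 500 pg/mL final for 18 h before per-cell GFP fluorescence imaging.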
# TDP1 cell noCPT = qHTS for Inhibitors of human tyrosyl-DNA phosphodiesterase 1 (TDP1): qHTS in cells in absence of CPT | 15% of 420,000 active | Potency, µM (series often up to 46.2 µM), without a hit: at the top dose activity change, negative = growth inhibition, usual class: inhibitors | DT40 Tdp1-/- hTDP1 cells, no CPT, ATP luminescence, 48 h; note: potency is the fitted concentration of half-maximal effect; % is set by controls: 0 for no effect and ±100 for the full control effect; nearly all actives have a fitted effect of over 55% in size
#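 DT40 Tdp1-/-;hTDP1 cells, no CPT (DMSO vehicle only), 400 cells/well; compounds pin-transferred; ≥48 hr, 37 °C; CellTiter-Glo 30 min RT dark, luminescence read.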
# HepG2 tox = counter-screen for TGF-b inhibitors: cytotoxicity in HepG2 cells; HepG2 CAGA-GFP viability, ATP luminescence, 18 h; Potency, µM (doses to about 46.1 µM), for the others: at the top dose activity change, negative = cytotoxicity, hits mostly cytotoxic; 0.76% of 410,000 active; AID 588856; note: potency is the fitted concentration of half-maximal effect
#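 HepG2 CAGA-GFP cells (1000/well, DMEM with 1% FBS) received compound, then TGF-beta at 500 pg/mL final, and were incubated 18 hours at 37 degrees C. Viability was read by CellTiter-Glo luminescence. Media-only wells were set as complete cell-killing and DMSO as no toxicity.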
# TDP1 cell CPT = growth inhibition of DT40 Tdp1-/-;hTDP1 cells with camptothecin (screen for TDP1 inhibitors) | chicken DT40 Tdp1-/-;hTDP1 cells + 20 nM CPT, ATP luminescence, 48 h | Potency, µM (titrated, usually from 46.2 µM), without a hit: top-dose activity change, negative = growth inhibition, most hits filed as inhibitors | 12% of 420,000 active; note: potency is the fitted concentration of half-maximal effect; % is set by controls: 0 for no effect and ±100 for the full control effect; nearly all actives have a fitted effect of over 55% in size
#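 Chicken DT40 Tdp1-/- cells complemented with human TDP1, 400 cells/well, exposed to compounds plus 20 nM camptothecin for at least 48 h at 37 C; viability read as ATP content by CellTiter-Glo luminescence.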
# Numbers without * were called inactive; ? = inconclusive; nt = not tested or not shown; ! = not confirmed by another sample; [ ] = dose if it differs, or a comment. Unless noted, calls come from the whole dose curve; as a rule, active = well fitted curve in the direction sought with a large enough effect; inconclusive = small, poorly fitted or top-dose-only effect, or another doubt; inactive = no such curve, though single readings can be large; an effect the other way counts as inactive or inconclusive.
SMILES,IL-1B inflam inh,TDP1 inh,TGFb inhibitor,TDP1 cell noCPT,HepG2 tox,TDP1 cell CPT
CCOC(=O)c1c(NC(=O)CC2SC(N)=NC2=O)sc(C)c1C (centres undefined),-7,6%,-20%,-40%,-11%,23µM*
Cc1cccc(-n2cc(-c3ccccc3)c3c(NC4CCCC4)ncnc32)c1,nt,-3%,0%,16µM*,-14%,?
CSc1ncc(C(=O)Nc2cccc(Cl)c2)c(C)n1,8,nt,-13%,?,-2%,-11%
CN(C(=O)c1ccc2c(c1)N(Cc1ccccc1F)C(=O)c1ccccc1S2(=O)=O)C1CCCCC1,nt,7%,?,23µM*,-16%,?
Cc1ccc(SCc2cc(=O)[nH]c(/N=C(\N)Nc3cccc4ccccc34)n2)cc1,42,-2%,-2%,-5%,-5%,-24%
C[C@H](O)[C@@H]1C(=O)N2CCc3ccc(-c4cccc(F)c4)cc3[C@@H]2C[C@@H]1N(C)S(=O)(=O)c1ccccc1,-52*,nt,?,?,4%,?
Cn1c(NCc2ccccc2F)nc2ccccc21,nt,3%,?,?,-16%,-25%
O=[N+]([O-])c1cc(S(=O)(=O)Nc2ccccc2)ccc1N1CCN(c2ccc(O)cc2)CC1,-4,-1%,?,?,-18%,?
CC1CN(C(=O)c2ccc(NS(=O)(=O)c3ccc(C(C)(C)C)cc3)cc2)CC(C)O1 (centres undefined),48,2%,-4%,9.2µM*,-3%,15µM*
O=C1CCCN1CCCNS(=O)(=O)c1ccc(F)c(F)c1,6,4%,-14%,1%,-7%,21%
CC1(C(=O)NS(=O)(=O)c2ccc(C#N)cc2)CCN1C(=O)CC1CC1 (centres undefined),24,nt,7%,-8%,0%,-10%
O=C(Nc1ccc(N2CCN(C(=O)c3cccs3)CC2)cc1)c1ccccc1Cl,-57*,-1%,-23%,12µM*,-7%,15µM*
Cc1ccccc1OCC(=O)NCC(c1cccs1)N1CCOCC1 (centres undefined),24,-7%,?,?,-5%,?
CCc1ccccc1NC(=O)N1CCc2cc(OC)c(OC)cc2C1CC(=O)OC (centres undefined),nt,1%,8%,18µM*,10%,?
O=C(COC(=O)c1ccccc1C(=O)c1ccc(Cl)cc1)NCC1CCCO1 (centres undefined),?,5%,7%,-11%,2%,3%
COc1cc(-c2cnc3c(NC=O)cc(-c4ccsc4)cn23)cc(OC)c1OC,135,nt,-17%,0.16µM*,-26%,0.18µM*
C=C(C(=O)OCC)C(=O)c1ccccc1,nt,4%,nt,nt,nt,nt
O=C(COc1ccc(F)cc1Cl)N(Cc1nnc(-c2ccccc2Cl)o1)C1CC1,-11,nt,8%,16µM*,-3%,-29%
CC(C)CC(=O)N(c1nnc(-c2cccnc2)s1)C1CCCC1,-20,4%,2%,?,-5%,-25%
Cn1c(SCC(=O)NCC2CCCO2)nnc1-c1ccco1 (centres undefined),13,1%,10%,4%,15%,7%
O=C(Cc1ccc([N+](=O)[O-])cc1)NCC1CCCO1 (centres undefined),-2,0%,9%,1%,4%,5%
CCCCCCOC(=O)C(C#N)c1nc2ccccc2nc1N1CCCCC1 (centres undefined),-5,9%,3%,?,-17%,?
Cc1ccc(C)c(-c2nnc(NC(=O)COc3ccccc3)o2)c1,11,5%,1%,?,-23%,?
O=C(O)C1CCCCC1C(=O)Nc1cccc2ccccc12 (centres undefined),34,0%,-20%,8.2µM*,-15%,16µM*
COC(=O)c1ccccc1NC(=O)CSc1nc(Nc2ccccc2)nc(N2CCOCC2)n1,0,6%,-24%,?,-60%,?
SMILES,IL-1B inflam inh,TDP1 inh,TGFb inhibitor,TDP1 cell noCPT,HepG2 tox,TDP1 cell CPT
CC(C)(C)C(=O)NC(Nc1cccc2cccnc12)C(Cl)(Cl)Cl (centres undefined),28,3%,?,16µM*,-7%,?
CC[C@@H](C)[C@@H](O)[C@H](C)C(=O)[C@H](C)/C=C(\C)C[C@H](C)[C@@H]1OC(=O)[C@H]1CC,nt,9%,nt,nt,nt,nt
Nc1nc2n(n1)C(c1ccccc1Cl)CC(c1ccc(F)cc1)N2 (centres undefined),-4,6%,-16%,?,-23%,16µM*
CCCCC(CC)CNC(=O)c1ccc2c(=O)n(Cc3ccc(OC)cc3)c(=O)[nH]c2c1 (centres undefined),nt,6%,3%,?,3%,21µM*
Oc1ccccc1/C=N/Nc1cccc2cccnc12,-6,10%,?,?,-40%,?
COCCn1ccc2c(OCC(=O)Nc3ccccc3OC)cccc2c1=O,?,6%,-3%,21µM*,-10%,18µM*
O=C(N/C(=C/c1cccc(Br)c1)C(=O)N1CCCCC1)c1ccco1,?,nt,-1%,?,-11%,?
Cn1c(NC(=O)C[n+]2cc(-c3ccc(F)cc3)n3c2CCC3)cc(=O)n(C)c1=O,-1,3%,-20%,?,10%,0%
COc1cc(C2c3[nH]c4ccccc4c3CC3C(=O)N4C(Cc5c([nH]c6ccccc56)C4c4cc(OC)c(OC)c(OC)c4)C(=O)N32)cc(OC)c1OC (centres undefined),nt,7%[21 µM],nt,nt,nt,nt
COc1ccc(/C=N/NC(=O)c2cccc(NC(=O)c3ccccc3Cl)c2)cc1OC,22,1%,0%,?,13%,-12%
CC(=O)/C(CN1CCCCC1)=N\O,6,2%,1%,7%,5%,2%
COc1cccc(-c2nc(N3CC(C)CC(C)C3)c3ccccc3n2)c1O (centres undefined),20,8%,-1%,?,7%,?
Cc1ccc(C)c(C(=O)COC(=O)C(C)N2C(=O)C3C4CCC(C4)C3C2=O)c1 (centres undefined),0,4%,-6%,?,-7%,?
Cc1no[n+]([O-])c1COc1cccc(/C=C2\N=C(c3ccccc3)OC2=O)c1,-15,2%,1%,1%,-4%,-8%
O=C(COc1ccccc1C(=O)c1cnn(-c2ccccc2)c1)Nc1ccccc1,22,3%,-9%,15µM*,19%,?
CC1=CC(=O)C(C(C)C)=C/C1=C(\c1cc(C(C)C)c(OP(=O)(O)O)cc1C)c1ccccc1C(=O)O,25,nt,?,21µM*,-4%,?
C/C(Cn1nnc([N+](=O)[O-])n1)=N\NC(=O)c1ccc(C)cc1,41,0%,?,15µM*,-13%,13µM*
COc1ccccc1NC(=O)C(OC(=O)CNC(=O)c1ccccc1)c1ccccc1 (centres undefined),nt,0%,nt,nt,nt,nt
